The nature of experiment [1]: NCI Yeast Anticancer Drug Screen. Data for the rad50 strain (AID 155).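 Further: 0% = growth of vehicle-only cultures of the same strain.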 As to conditions: S. cerevisiae rad50 strain growth inhibition, hits give high values. In outline: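 Inhibition values express reduced yeast growth in compound-treated cultures relative to vehicle-treated controls.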
The nature of experiment [2]: NCI Yeast Anticancer Drug Screen. Data for the mec2-1 strain (AID 157). As to conditions: S. cerevisiae mec2-1 strain, hits give high values. An outline of the steps: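 Yeast mec2-1 mutant treated with compound. Readout: growth inhibition vs vehicle controls.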
Experiment [3] can be described thus: NCI Yeast Anticancer Drug Screen. Data for the sgs1 mgt1 strain (AID 161).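 Further: 0% = growth of cultures given vehicle only.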 The note with it: S. cerevisiae sgs1 mgt1 strain, hits give high values. An outline of the steps: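 Mutant yeast exposed to compound; growth scored against vehicle-only wells.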
The nature of experiment [4]: NCI Yeast Anticancer Drug Screen. Data for the bub3 strain (AID 167). As to conditions: S. cerevisiae bub3 mutant strain, hits give high values. In outline:
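Steps: expose the mutant yeast strain to compound; grow alongside vehicle-treated cultures; measure growth; express inhibition against the vehicle cultures.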

A short description of experiment [5]: NCI Yeast Anticancer Drug Screen. Data for the mlh1 rad18 strain (AID 175). As to conditions: S. cerevisiae mlh1 rad18 strain growth inhibition, hits give high values. In outline:
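Yeast w/ defined DNA-repair lesions; compound exposure; growth vs vehicle controls → % inhibition.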

Experiment [6] in a line: NCI Yeast Anticancer Drug Screen. Data for the cln2 rad14 strain (AID 165).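 Further: 0% = growth equal to vehicle treated cultures.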 As to conditions: S. cerevisiae cln2 rad14 strain, hits give high values. In outline:
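cln2 rad14 yeast strain; compound exposure; growth inhibition read vs vehicle controls.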

The mark [7] stands for this setting: at 5.0 µM (retest, dose inferred, filed as 0.5).
The mark [8] stands for this setting: at 50.0 µM (retest, dose inferred, filed as 5.0).

The structures appear in SMILES notation. This is part of a sample that, as a whole, favours compounds with a hit. Of some 79,000 tested, about 15% had one in any assay. Unmarked numbers belong to inactive results. Activity calls are given as the source filed them. No stated cut-off is given here; in the data, active means growth inhibition above about 70%; inactive means the rest.

Regarding `O=C([CH-]C(=O)c1ccccc1)c1ccccc1.O=C([CH-]C(=O)c1ccccc1)c1ccccc1.O=C([CH-]C(=O)c1ccccc1)c1ccccc1.[Cl-].[Hf+4]`, the growth inhibition is 38% in experiment [1] (setting [7]); 95% (active) in experiment [1] (setting [8]); 88% (active) in experiment [1] (at 50.0 µM); 37% in experiment [2] (setting [7]); 96% (active) in experiment [2] (setting [8]); 90.2% (active) in experiment [2] (at 50.0 µM). The growth inhibition is 50% in experiment [3] (setting [7]); 95% (active) in experiment [3] (setting [8]); 91.8% (active) in experiment [3] (at 50.0 µM); 64% in experiment [4] (setting [7]); 95% (active) in experiment [4] (setting [8]); 90.8% (active) in experiment [4] (at 50.0 µM). Also, the growth inhibition in experiment [5] (setting [7]) was 46%; in experiment [5] (setting [8]), 94% (active); in experiment [5] (at 50.0 µM), 87.9% (active).
In the case of `CCOP(=O)(OCC)C(O)c1ccccc1Cl` (stereo unspecified), the growth inhibition in experiment [1] (setting [7]) was 7%; in experiment [1] (setting [8]), 4%; in experiment [1] (at 50.0 µM), 38.4%; in experiment [2] (setting [7]), 7%; in experiment [2] (setting [8]) it was 4%; in experiment [2] (at 50.0 µM), -4.1%. For the same compound, the growth inhibition in experiment [3] (setting [7]) was 3%; in experiment [3] (setting [8]) it was 17%; in experiment [3] (at 50.0 µM), 9.15%; in experiment [6] (setting [7]) it was -5%; in experiment [6] (setting [8]), 1%; in experiment [6] (at 50.0 µM), 35.5%. Moreover, the growth inhibition was 7% in experiment [5] (setting [7]), 22% in experiment [5] (setting [8]) and 2.9% in experiment [5] (at 50.0 µM).
As to `CC(=O)[O-].O=C([CH-]C(=O)c1ccccc1)c1ccccc1.O=C([CH-]C(=O)c1ccccc1)c1ccccc1.[Dy+3]`, the growth inhibition is 44% in experiment [1] (setting [7]); 99% (active) in experiment [1] (setting [8]); 91.5% (active) in experiment [1] (at 50.0 µM); 35% in experiment [2] (setting [7]); 99% (active) in experiment [2] (setting [8]); 93.2% (active) in experiment [2] (at 50.0 µM). For the same compound, the growth inhibition in experiment [3] (setting [7]) is 44%; in experiment [3] (setting [8]), 100% (active); in experiment [3] (at 50.0 µM), 93.4% (active); in experiment [4] (setting [7]), 57%; in experiment [4] (setting [8]), 96% (active); in experiment [4] (at 50.0 µM) it was 92.1% (active). For the same compound, the growth inhibition in experiment [5] (setting [7]) was 50%; in experiment [5] (setting [8]), 98% (active); in experiment [5] (at 50.0 µM), 91.3% (active).
For `O=C(OCCl)c1ccccc1`, the growth inhibition is 11% in experiment [1] (setting [7]); -4% in experiment [1] (setting [8]); 3.9% in experiment [1] (at 50.0 µM); -1% in experiment [2] (setting [7]); -2% in experiment [2] (setting [8]); -5.6% in experiment [2] (at 50.0 µM). Besides, the growth inhibition in experiment [6] (setting [7]) is 7%; in experiment [6] (setting [8]), -4%; in experiment [6] (at 50.0 µM), 45.5%; in experiment [4] (setting [7]), 8%; in experiment [4] (setting [8]), 13%; in experiment [4] (at 50.0 µM), -7.7%. In addition, the growth inhibition in experiment [5] (setting [7]) was 6%; in experiment [5] (setting [8]), 5%; in experiment [5] (at 50.0 µM), 15.7%.
In the case of `CCC[CH2][Sn]([CH2]CCC)([CH2]CCC)[O]C(=O)C(OC)c1ccccc1` (stereo unspecified), the growth inhibition in experiment [1] (setting [7]) is 100% (active); in experiment [1] (setting [8]), 100% (active); in experiment [1] (at 50.0 µM) it was 90.5% (active); in experiment [2] (setting [7]) it was 100% (active); in experiment [2] (setting [8]), 100% (active); in experiment [2] (at 50.0 µM), 91.3% (active). Also, the growth inhibition in experiment [3] (setting [7]) was 99% (active); in experiment [3] (setting [8]) it was 99% (active); in experiment [3] (at 50.0 µM), 91% (active); in experiment [4] (setting [7]) it was 99% (active); in experiment [4] (setting [8]) it was 99% (active); in experiment [4] (at 50.0 µM), 88.7% (active). For the same compound, the figures for the growth inhibition in experiment [5] (setting [7]), in experiment [5] (setting [8]) and in experiment [5] (at 50.0 µM) were 100% (active), 100% (active) and 89.4% (active), respectively.
For `O=C(CC(=O)c1ccccc1)c1ccccc1.O=C(CC(=O)c1ccccc1)c1ccccc1.O=C(CC(=O)c1ccccc1)c1ccccc1.[Al]`, the growth inhibition was 2% in experiment [1] (setting [7]); -3% in experiment [1] (setting [8]); 19.7% in experiment [1] (at 50.0 µM); 5% in experiment [2] (setting [7]); 4% in experiment [2] (setting [8]); 86.4% (active) in experiment [2] (at 50.0 µM). Also, the growth inhibition is 5% in experiment [3] (setting [7]); 2% in experiment [3] (setting [8]); 43.6% in experiment [3] (at 50.0 µM); 4% in experiment [4] (setting [7]); 3% in experiment [4] (setting [8]); 6.55% in experiment [4] (at 50.0 µM). Also, the growth inhibition in experiment [5] (setting [7]) is 0%; in experiment [5] (setting [8]), 0%; in experiment [5] (at 50.0 µM), 20.4%.
Regarding `ClCCN1CCOCC1`, the growth inhibition in experiment [1] (setting [7]) was 95% (active); in experiment [1] (setting [8]), 97% (active); in experiment [1] (at 50.0 µM) it was 98% (active); in experiment [2] (setting [7]) it was 94% (active); in experiment [2] (setting [8]), 99% (active); in experiment [2] (at 50.0 µM) it was 98.8% (active). Moreover, the growth inhibition was 89% (active) in experiment [3] (setting [7]); 98% (active) in experiment [3] (setting [8]); 98.3% (active) in experiment [3] (at 50.0 µM); 71% (active) in experiment [6] (setting [7]); 98% (active) in experiment [6] (setting [8]); 95.8% (active) in experiment [6] (at 50.0 µM). Also, the results for the growth inhibition in experiment [5] (setting [7]), in experiment [5] (setting [8]) and in experiment [5] (at 50.0 µM) were 91% (active), 98% (active) and 98.8% (active), respectively.
Regarding `COC1CCC(OC2CC(C3(C)CCC4(CC(O)C(C)C(C(C)/C=C(\C)C(=O)C(C)CC(C)C(=O)O)O4)O3)OC3(OC(C4OC(O)(CO)C(C)CC4C)CC3C)C2C)OC1C` (stereo unspecified), the growth inhibition was 7% in experiment [1] (setting [7]); 85% (active) in experiment [1] (setting [8]); 61.1% in experiment [1] (at 50.0 µM); 19% in experiment [2] (setting [7]); 83% (active) in experiment [2] (setting [8]); 71.8% (active) in experiment [2] (at 50.0 µM). The growth inhibition in experiment [3] (setting [7]) was 23%; in experiment [3] (setting [8]) it was 83% (active); in experiment [3] (at 50.0 µM), 63.1%; in experiment [6] (setting [7]), 65%; in experiment [6] (setting [8]), 92% (active); in experiment [6] (at 50.0 µM), 68.6%. For the same compound, the growth inhibition was 22% in experiment [5] (setting [7]), 73% (active) in experiment [5] (setting [8]) and 69.4% in experiment [5] (at 50.0 µM).
For the compound `CC(C)CCC1(CCSC(=O)S)C(=O)NC(=O)NC1=O`, the growth inhibition in experiment [1] (setting [7]) is -4%; in experiment [1] (setting [8]), 77% (active); in experiment [1] (at 50.0 µM), 85.3% (active); in experiment [2] (setting [7]), 0%; in experiment [2] (setting [8]), 62%; in experiment [2] (at 50.0 µM) it was 8.3%. Besides, the growth inhibition is 4% in experiment [3] (setting [7]); 67% in experiment [3] (setting [8]); 25.8% in experiment [3] (at 50.0 µM); -4% in experiment [6] (setting [7]); 21% in experiment [6] (setting [8]); -37.2% in experiment [6] (at 50.0 µM). Moreover, the growth inhibition in experiment [4] (setting [7]) is -4%; in experiment [4] (setting [8]) it was 65%; in experiment [4] (at 50.0 µM), 19.8%; in experiment [5] (setting [7]) it was -8%; in experiment [5] (setting [8]), 70% (active); in experiment [5] (at 50.0 µM), 30.8%.
Turning to `O=c1ccc(N=Cc2ccc(N(CCCl)CCCl)cc2)ccc1O`, the growth inhibition in experiment [1] (setting [7]) is 94% (active); in experiment [1] (setting [8]), 93% (active); in experiment [1] (at 50.0 µM), 96.2% (active); in experiment [2] (setting [7]) it was 92% (active); in experiment [2] (setting [8]), 97% (active); in experiment [2] (at 50.0 µM), 65.4%. In addition, the growth inhibition in experiment [3] (setting [7]) is 97% (active); in experiment [3] (setting [8]) it was 98% (active); in experiment [3] (at 50.0 µM), 92% (active); in experiment [6] (setting [7]), 52%; in experiment [6] (setting [8]), 89% (active); in experiment [6] (at 50.0 µM), 35.4%. Further, the growth inhibition in experiment [5] (setting [7]) was 98% (active); in experiment [5] (setting [8]) it was 98% (active); in experiment [5] (at 50.0 µM), 93.8% (active).
On to `S=C=[N][Sn]([N]=C=S)([c]1ccccc1)[c]1ccccc1.c1ccc2nc(-c3ccc4ccccc4n3)ccc2c1`, for which the growth inhibition in experiment [1] (setting [7]) is 72% (active); in experiment [1] (setting [8]), 98% (active); in experiment [1] (at 50.0 µM) it was 89.3% (active); in experiment [2] (setting [7]) it was 65%; in experiment [2] (setting [8]), 99% (active); in experiment [2] (at 50.0 µM), 91.2% (active). In addition, the growth inhibition in experiment [3] (setting [7]) was 84% (active); in experiment [3] (setting [8]), 99% (active); in experiment [3] (at 50.0 µM) it was 91.5% (active); in experiment [6] (setting [7]), 51%; in experiment [6] (setting [8]), 99% (active); in experiment [6] (at 50.0 µM), 90.8% (active). The growth inhibition was 85% (active) in experiment [4] (setting [7]); 99% (active) in experiment [4] (setting [8]); 90% (active) in experiment [4] (at 50.0 µM); 77% (active) in experiment [5] (setting [7]); 98% (active) in experiment [5] (setting [8]); 77.5% (active) in experiment [5] (at 50.0 µM).

The values above are taken from PubChem BioAssay (NCI).
